High-throughput results from PubChem BioAssay.
GLD-1 TGE inh: GLD-1/TGE RNA complex disruptors, primary screen, biochemical, fluorescence polarization; Female germline-specific tumor suppressor gld-1 (Caenorhabditis elegans), Q17339; actives 0.44% (n = 320,000); inhibition, % at 5.96 µM; purified GLD-1 + fluorescein TGE RNA; AID 2280, 2010;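 active = percent inhibition above a per-plate cutoff, the plate mean of test compounds plus 3 SD, cut at about 30% in these data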
eLon inh: inhibitors of E. coli Lon protease, primary screen, biochemical, fluorescence polarization. inhibition, % at 7.94 µM. actives 0.42% (n = 360,000). purified E. coli Lon protease. AID 602123, 2011; in the data active = inhibition above about 13%, passing the limit was not always enough
EBV gp42 inh: Epstein-Barr virus gp42 inhibitors, primary screen, biochemical, uHTS, fluorescence polarization; Glycoprotein 42 (Epstein-Barr virus (strain AG876)), Q1HVG2; Fluorescence polarization binding assay, mP read-out; inhibition, % (tested at 21.74 µM); actives 0.42% (n = 220,000); AID 1085, 2008; in the data active = inhibition above about 50%
Target sequence (Q1HVG2 whole entry, looked up): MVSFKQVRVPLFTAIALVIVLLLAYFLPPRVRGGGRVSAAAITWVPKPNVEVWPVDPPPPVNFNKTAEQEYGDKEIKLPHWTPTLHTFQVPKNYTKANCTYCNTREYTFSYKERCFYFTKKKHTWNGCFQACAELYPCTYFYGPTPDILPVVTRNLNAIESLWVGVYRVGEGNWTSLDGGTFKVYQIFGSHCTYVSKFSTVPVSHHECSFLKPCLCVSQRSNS
MCL1 BIM primary: inhibitors of MCL1 binding to BIM-BH3, primary screen, biochemical, fluorescence polarization | Induced myeloid leukemia cell differentiation protein Mcl-1 (Homo sapiens), Q07820 | GST-MCL1 / FITC-Bim-BH3 fluorescence polarization | inhibition, % at 10.9 µM | actives 0.68% (n = 320,000) | AID 2057, 2009;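 active = inhibition above the mean inhibition of all tested compounds plus 3 SD, set per campaign, cut at about 40% in these data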;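 also: higher means more loss of mP so more displacement of Bim peptide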
Bcl-xL primary: inhibitors of human Bcl-xL, primary screen, biochemical, fluorescence polarization, HTS; actives 0.7% (n = 320,000); GST-Bcl-xL / FITC-Bim BH3 peptide fluorescence polarization; AID 2129, 2009; inhibition, % at 10.9 µM; Bcl-2-like protein 1 (Homo sapiens), Q07817;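 active = inhibition above the mean of all tested compounds plus 3 SD, cutoff set per campaign, cut at about 30% in these data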;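 also: inhibitors lower millipolarization by displacing the labeled peptide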
Target sequence (Q07817 whole entry, looked up): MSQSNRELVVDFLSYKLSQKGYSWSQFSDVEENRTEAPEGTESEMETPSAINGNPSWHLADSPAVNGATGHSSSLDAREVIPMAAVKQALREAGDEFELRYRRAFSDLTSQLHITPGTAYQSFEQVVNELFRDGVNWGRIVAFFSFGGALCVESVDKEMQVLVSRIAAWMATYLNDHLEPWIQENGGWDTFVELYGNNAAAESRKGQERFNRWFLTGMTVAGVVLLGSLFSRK
MEX-5 binding: MEX-5 zinc finger RNA-binding disruptors – biochemical, C. elegans, fluorescence polarization, MLPCN library, primary screen | activity score (negative = inhibition of binding), % at 10 µM | AID 1832, 2009 | MEX-5/FITC-TCR2 RNA binding; active compounds read low | actives 0.38% (n = 300,000);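 active = inhibition past about -25% in most replicates, and total fluorescence under double the plate's negative control median, limit read from the data; inconclusive = replicates evenly split on the limit, or fluorescence at least double controls; inactive = too little inhibition in most replicates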
Hits are given with their value; . = inactive; ? = inconclusive; / = not tested or not shown. This is a sample that favours compounds with a hit; in the whole collection about 1.4% have one here.

SMILES	GLD-1 TGE inh	eLon inh	EBV gp42 inh	MCL1 BIM primary	Bcl-xL primary	MEX-5 binding
CN1/C(=C\C=N\NC(=O)c2cccnc2)C(C)(C)c2ccccc21	.	.	.	.	.	.
O=C1C2C3C=CC(C3)C2C(=O)N1CNc1ccc(O)cc1 (stereo not given)	.	/	.	.	30.3	.
COc1ccc(NC(=O)c2sc3nc(-c4cccnc4)ccc3c2N)cc1OC	.	.	.	.	48.0	?
O=C(C1=C(O)C(=O)N(c2ncccn2)C1c1ccc(Cl)cc1)c1ccco1 (stereo not given)	.	.	.	.	.	.
Cn1ncc2c(NNC(=O)Cc3ccccc3)ncnc21	.	.	.	.	.	-34.7
O=C(CSc1ccc(-c2ccco2)nn1)c1cccc([N+](=O)[O-])c1	.	.	.	66	.	.
N=c1c(C(=O)NCCN2CCOCC2)cc2c(=O)n3ccccc3nc2n1CCc1ccccc1	.	.	/	.	.	-28
COc1cc(C(=S)N2CCOCC2)ccc1OC(=O)c1cc(OC)c(OC)c(OC)c1	.	.	/	.	.	.
O=C(O)c1ccc(-n2c(-c3cc(-c4ccco4)[nH]n3)n[nH]c2=S)cc1	.	.	.	.	.	-91.6
CC1=Nc2ccc(C)cc2/C1=C/c1c(N)n2nc(CC(=O)N3CCOCC3)sc2nc1=O	.	.	/	.	.	-52
O=C1CN(C(=O)c2ccc(F)cc2)c2ccccc2N1	.	.	/	.	.	.
Cc1ccc(C(=O)CSc2ncn[nH]2)cc1	.	.	.	.	.	.
c1ccc(N2CCN(c3nc(-c4cccs4)nc4ccccc34)CC2)cc1	.	.	.	.	.	.
CCN1C(=O)/C(=C2/Sc3ccccc3N2CC)SC1=S	.	.	/	.	.	.
CCN(CC)C(=O)COC(=O)c1cc(-c2ccco2)nc2ccccc12	/	.	51.8	/	/	.
CC(=O)c1cccc(NC(=O)c2cc(-c3ccco3)nc3ccccc23)c1	.	.	/	.	.	.
O=C1C2C3C=CC(C3)C2C(=O)N1Nc1c(Cl)cc(Cl)cc1Cl (stereo not given)	.	.	.	.	.	.
COc1ccc(C=C2NC(=S)NC2=O)cc1	/	.	/	/	/	/
CC1(C)CC(=O)C(C=Nc2cc(C(=O)c3ccccc3)ccc2N)=C(O)C1	.	.	.	.	.	.
Oc1c(Br)cc(/C=N/n2c(-c3ccccc3)n[nH]c2=S)c(Br)c1O	.	/	/	108	60	-52
COc1ccc(S(=O)(=O)N2CCOCC2)cc1NC(=O)CCc1cc(OC)c(OC)c(OC)c1	.	.	/	.	.	/
CN1C(=O)c2ccccc2C(C(=O)O)C1c1cccc(Cl)c1 (stereo not given)	.	.	.	.	.	.
Cc1c(C(=O)N2CCOCC2)sc(NC(=O)Cc2ccccc2)c1C#N	.	.	.	.	.	.
COC(CNC(=O)C1CCN(S(=O)(=O)c2ccc3nc4c(c(C(=O)O)c3c2)CC(C)CC4)CC1)OC (stereo not given)	.	.	/	.	31	.
O/N=C(/c1ccc(F)cc1)C1CC1c1c(F)cccc1Cl (stereo not given)	.	.	/	.	.	.
SMILES	GLD-1 TGE inh	eLon inh	EBV gp42 inh	MCL1 BIM primary	Bcl-xL primary	MEX-5 binding
Cc1c(C(=O)Nc2ccccc2)cn2c(nc3ccccc32)c1C#N	.	.	.	.	.	.
CC1=CN2C(=N)/C(=C/c3ccc([N+](=O)[O-])o3)C(=O)N=C2S1	.	.	.	.	34.7	.
O=C(N/N=C/c1coc2ccc(Cl)cc2c1=O)c1ccc(O)cc1	/	.	/	/	/	.
CCOC(=O)[C@H]1[C@H]2COc3ccccc3[C@@H]2N2C(=O)CN(Cc3ccc(C)cc3)C(=O)[C@@]12C	91	.	/	/	/	/
O=C(Cn1ccc([N+](=O)[O-])n1)NCc1ccccc1	.	.	/	.	.	.
Cc1ccccc1Nc1nc(Cl)c(C=O)s1	.	.	.	.	.	-41
Nc1cccc2c1C(=O)N(C(=O)c1ccc(Cl)c(S(=O)(=O)N3CCCCCC3)c1)C2=O	.	.	.	.	37	.
c1ccc(-c2ccnc3nc(N4CCN(c5ccccc5)CC4)nn23)cc1	.	.	71.7	.	.	.
